Compound activity: PubChem BioAssay, National Center for Advancing Translational Sciences (NCATS)
An excerpt weighted towards active compounds, which were near 9.2% of everything screened.
FLuc modulator: inhibits or activates purified firefly luciferase, miR-21 counter-screen. P08659. purified FLuc, Km substrates, luminescence inhibition. Potency, µM (series often up to 57.5 µM), inactives show top-dose activity change, negative = inhibition, actives largely listed as inhibitors. 360,000 compounds, 6.9% hits;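 further: plate controls were vehicle for no effect and reference inhibitor for full effect; nearly all actives have a fitted effect of over 55% in size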
Target sequence (P08659 whole entry, looked up): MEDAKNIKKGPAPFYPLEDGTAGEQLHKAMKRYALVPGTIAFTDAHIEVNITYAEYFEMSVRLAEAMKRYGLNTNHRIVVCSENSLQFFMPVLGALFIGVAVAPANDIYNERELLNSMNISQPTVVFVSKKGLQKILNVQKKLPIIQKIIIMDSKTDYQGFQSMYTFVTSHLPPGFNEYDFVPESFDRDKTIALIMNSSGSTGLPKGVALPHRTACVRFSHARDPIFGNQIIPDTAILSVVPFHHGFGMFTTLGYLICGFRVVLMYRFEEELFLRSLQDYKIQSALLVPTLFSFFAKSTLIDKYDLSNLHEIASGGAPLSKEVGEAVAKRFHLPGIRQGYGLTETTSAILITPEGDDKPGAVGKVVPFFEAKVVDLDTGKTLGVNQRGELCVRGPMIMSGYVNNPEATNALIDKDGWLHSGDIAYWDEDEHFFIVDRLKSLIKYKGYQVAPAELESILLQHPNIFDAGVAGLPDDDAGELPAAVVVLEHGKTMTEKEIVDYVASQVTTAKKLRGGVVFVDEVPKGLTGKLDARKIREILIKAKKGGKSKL
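Purified P. pyralis luciferase, 10 nM final, with Km-level 10 uM D-luciferin and 10 uM ATP in 50 mM Tris acetate pH 7.5, 10 mM Mg acetate, 0.01% Tween-20, 0.05% BSA; 6-point qHTS titration about 60 µM downward; luminescence read.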
SMN2 splice enh: SMN2 splice variant enhancement; HEK293 SMN2-luciferase splicing reporter, luminescence, 30-36 h; Potency, µM (series often up to 46.1 µM), for the others: at the highest dose activity change, positive = activation, hits mostly activators; 210,000 compounds, 2.8% hits; AID 1458; further: % of control where 0% means no effect; nearly all actives have a fitted effect of over 55% in size
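HEK293 cells carry an SMN2 […]–luciferase reporter in which exon 7 inclusion puts luciferase in frame. Cells were plated 10-12 h before compound addition, then incubated 30-36 h at 37C. ONE-Glo luminescence was read; sodium butyrate at 4.5 mM final served as control.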
Rab9 promoter act: Rab9 promoter activation | 320,000 compounds, 2.8% hits | Potency, µM (highest dose often 9.22 µM), for inactives: top-dose activation, negative = inhibition, hits mostly activators | AID 485297 | Huh7 Rab9 promoter-luciferase reporter, luminescence, 24 h; further: % of control where 0% means no effect; nearly all actives have a fitted effect of over 60% in size
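Promoter activation is measured as luciferase luminescence in Huh7 cells stably transfected with a Rab9 promoter–luciferase construct, following 24 h compound exposure at 37 °C and 10 min reagent incubation at ambient temperature.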
ELG1 DNA repair: blocks ELG1-dependent DNA repair in HEK293T cells. 330,000 compounds, 2.3% hits. HEK293T ELG1-luciferase reporter, luminescence, 16 h; DNA damage induced by 5-fluorouridine. Potency, µM (doses to about 46.1 µM), for inactives: at the top dose activity change, negative = inhibition, actives largely listed as inhibitors. AID 504467; further: on the % scale 0 is the no-effect control and ±100 the full control effect; nearly all actives have a fitted effect of over 55% in size
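Step one: seed 2,000 cells per well. Step two: pin-transfer compound or DMSO alongside 5-fluorouridine. Step three: incubate 16 hr, 37 °C, 5% CO2. Step four: add ONE-Glo, wait 30 min, read luminescence.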
NPC1 prom act: NPC1 promoter activation; Potency, µM (highest dose often 9.22 µM), inactives show top-dose activation, actives largely listed as activators; AID 485313; 320,000 compounds, 2.4% hits; Huh7 NPC1 promoter luciferase reporter, 24 h; further: % of control where 0% means no effect; nearly all actives have a fitted effect of over 60% in size
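Luciferase expression driven by the NPC1 promoter was measured in stably transfected Huh7 cells after a 24 h compound incubation, using a luciferase reagent and a luminescence read.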
ELG1 genotox: inducers of genotoxicity in HEK293T ELG1-luciferase cells. AID 504466. Potency, µM (titrated, usually from 46 µM), inactives show at the top dose activity change, positive = activation, actives largely listed as activators. 330,000 compounds, 1.3% hits. HEK293T ELG1-luciferase reporter, luminescence, 16 h; further: % of control where 0% means no effect; nearly all actives have a fitted effect of over 60% in size
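After overnight (16 hr) compound treatment at 37 °C, ELG1-luciferase HEK293T cells were lysed with ONE-Glo; luminescence quantified 30 min later at room temperature.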
Active calls of the source: *; ? = inconclusive; · = no result shown. The call rests on the fitted dose curve; in most records, active means well fitted curve in the direction sought with a large enough effect; inconclusive means small, poorly fitted or top-dose-only effect, or another doubt; inactive means no such curve, though single readings can be large; an effect the other way counts as inactive or inconclusive. Potency means the concentration at half of the fitted maximal effect.

SMILES	FLuc modulator	SMN2 splice enh	Rab9 promoter act	ELG1 DNA repair	NPC1 prom act	ELG1 genotox
Nc1ccc2nc(SCC(=O)N3CCOCC3)sc2c1	-14%	·	23%	?	13%	14%
CC(=O)c1ccc(NC(=O)CSc2nnc(NC(=O)NC3CCCCC3)s2)cc1	0.48µM*	·	·	·	·	·
Cc1ccc(C)c(-c2csc(NC(=O)C3=COCCO3)n2)c1	?	·	0%	?	-2%	?
CC(=O)Nc1ccc(C(=O)CSc2nnnn2C)cc1	-4%	·	-2%	9%	0%	1%
CCc1cc(/C(Cc2csc(C)n2)=N/O)c(O)cc1O	0%	-63%	-16%	?	-1%	0%
COc1cc(/C=N/NC(=S)Nc2cccc(C(=O)O)c2)ccc1O	4.3µM*	10%	?	-7%	?	1%
CC(=O)c1nc2ccccc2n1CCc1ccccc1	6%	17%	-8%	-10%	8%	-10%
COCc1ccc(C(=O)N(C)CC2CCCN(CCc3ccc(Cl)cc3)C2)o1 (stereo not given)	-2%	·	0%	-5%	8%	-6%
Cc1ccc(-c2cnc3c(Cl)c(C)nn3c2)cc1	1.3µM*	3.2µM*	0.45µM*	?	?	?
CC1CCN(C(=O)c2cccc(NC(=O)c3nsc4ccccc34)c2)CC1	3.4µM*	·	·	·	·	·
CCOc1ccc(C(=O)C2CCN(CC(=O)Nc3ccccc3N3CCOCC3)CC2)cc1	2%	-35%	-6%	21µM*	-7%	2%
O=C(Nc1ccc(S(=O)(=O)Nc2ncccn2)cc1)C(F)(F)F	2%	·	2%	5%	-6%	-2%
CC(O)(CS(=O)(=O)Cc1ccccc1)c1ccccc1Cl (stereo not given)	-1%	·	-3%	-16%	-1%	-3%
Cc1cccc(COc2ccccc2C(=O)OCC(=O)N(C)c2c(N)n(Cc3ccccc3)c(=O)[nH]c2=O)c1	-18%	·	16%	21µM*	-4%	-12%
CN1C(=O)c2cccc(NCCCCCCN3C(=O)c4ccccc4C3=O)c2C1=O	-1%	-51%	-10%	15µM*	-3%	4%
CCN1CCN(C(=O)c2cc3c(-c4ccc(Cl)cc4)nn(C)c3s2)CC1	-1%	0%	7%	-20%	8%	2%
COc1ccccc1NC(=O)c1ccc(COc2ccc3c(c2)CCC3)cc1	-2%	11µM*	24%	?	21%	7%
CC(C)c1ccc(NC(=O)c2ccc(Br)o2)cc1	2.1µM*	2.5µM*	0.63µM*	?	0.89µM*	?
Cc1ccc(-n2c(C)cc(C(=O)CN3CCOCC3)c2C)cc1	?	11%	?	?	24%	4%
Cc1ccc(/C=N/c2sc3c(c2C(N)=O)CCCC3)o1	11µM*	?	4µM*	?	?	12%
CN(C(=O)CSc1nnc2[nH]c(=O)cc(-c3ccccc3)n12)c1ccccc1	19µM*	·	·	·	·	·
O=C(c1ccc(F)cc1F)N1CCN(c2ncccn2)CC1	-3%	-1%	0%	-6%	2%	0%
CCc1ccc(-c2cc(-c3n[nH]c(=S)n3CC)c3ccccc3n2)cc1	1.2µM*	?	24%	-11%	13%	11%
NS(=O)(=O)c1ccc(CCNc2ncnc3c2c(-c2ccccc2)cn3-c2ccc(F)cc2)cc1	3%	-16%	-3%	16µM*	-4%	-8%
COc1ccc(C(=O)Nc2cccc(OCc3cc(=O)n4c5c(sc4n3)CCCC5)c2)cc1OC	2.4µM*	-2%	·	·	·	·
Cc1nc2c(C)cccc2cc1C(=O)N/N=C/c1ccc(C(=O)O)cc1	17µM*	3%	0%	-2%	1%	0%
Nc1cc(=O)[nH]c(SCC(=O)Nc2nc3ccc([N+](=O)[O-])cc3s2)n1	?	6%	-1%	9%	-3%	-2%
C=CCNC(=O)c1cc2c(=O)n3ccccc3nc2s1	17µM*	·	1.8µM*	?	2.5µM*	?
